Screens deposited in PubChem by National Center for Advancing Translational Sciences (NCATS).
gsp antag – antagonists of gsp mutant (McCune-Albright syndrome) | gsp-mutant cells, cAMP HTRF, 30 min | actives 0.4% (n = 340,000) | Potency, µM (titrated, usually from 76.9 µM), inactives show at the top dose activity change, negative = inhibition, usual class: inhibitors; calls by dose curve; cell line not stated here;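 also: intracellular cAMP measured with PDE inhibitor Ro 20-1724 present during compound exposure; potency is read from the fitted curve at half-maximal effect; % is scaled to controls: 0 for no effect and ±100 for the full control effect; nearly all actives have a fitted effect of over 65% in size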
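Measurement of cellular cAMP by homogeneous time-resolved fluorescence following a 30 min compound exposure at 37C. The PDE inhibitor […] was present throughout; the assay buffer was DPBS with 0.05% BSA and 0.005% Tween 20.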
IL2 activator – IL-2 activation. IL-2 activation reporter assay, cell-based qHTS; stimulated with anti-CD3/CD4/CD28 beads; in transgenic mouse T cells. activation, % (series mostly up to about 46 µM). actives 0.065% (n = 360,000). AID 652025; in the data active = activation above about 50%; inconclusive = mostly about 30% to 49%; also: 0% is about no effect
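First, unstimulated transgenic mouse T cells were exposed to compound for 60 min. Next, anti-CD3/anti-CD4-coated beads with anti-CD28 were added. Finally, after 18 h at 37 degrees C, EGFP and DsRed were imaged.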
BRCA1 expr up – BRCA1 expression activation; MCF7-BRCA1-FFLuc reporter, luminescence, 48 h; response scale: scaled: vehicle 0%, 10 µM genistein 100%; Potency, µM (titrated, usually from 46.1 µM), for the others: top-dose activation, most hits filed as activators; actives 1.1% (n = 380,000); also: potency is read from the fitted curve at half-maximal effect; nearly all actives have a fitted effect of over 80% in size
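Reporter cells (MCF7, BRCA1 promoter-firefly luciferase) received library compounds across a concentration series for 48 h. End-point luminescence was measured and concentration-effect curves derived after normalization.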
IDH1 R132H inh – human IDH1 R132H inhibition; Potency, µM (titrated, usually from 76.6 µM), without a hit: at the highest dose activity change, negative = inhibition, most hits filed as inhibitors; AID 602179; O75874; IDH1-R132H enzyme, NADPH consumption, diaphorase/resazurin fluorescence; actives 0.093% (n = 390,000); also: potency is read from the fitted curve at half-maximal effect; % is scaled to controls: 0 for no effect and ±100 for the full control effect; nearly all actives have a fitted effect of over 65% in size
Target sequence (O75874 whole entry R132H, stated change not applied): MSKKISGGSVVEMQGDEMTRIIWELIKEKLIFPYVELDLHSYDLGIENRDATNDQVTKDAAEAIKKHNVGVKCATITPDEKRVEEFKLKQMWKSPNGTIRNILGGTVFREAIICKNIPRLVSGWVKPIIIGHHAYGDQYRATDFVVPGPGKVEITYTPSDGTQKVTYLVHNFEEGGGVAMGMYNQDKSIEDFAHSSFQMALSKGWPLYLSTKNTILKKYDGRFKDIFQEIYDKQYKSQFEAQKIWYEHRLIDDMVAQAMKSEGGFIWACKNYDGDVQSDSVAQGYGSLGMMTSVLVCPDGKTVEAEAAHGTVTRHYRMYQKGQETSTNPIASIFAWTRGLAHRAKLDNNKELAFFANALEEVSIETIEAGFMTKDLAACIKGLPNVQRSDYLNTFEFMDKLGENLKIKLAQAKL
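IDH1-R132H (0.5 ug/mL) preincubated 30 min with compound, then NADPH (0.016 mM) and alpha-KG (2 mM) added; 80 min at RT, pH 7.5. Remaining NADPH coupled via diaphorase/resazurin to fluorescence (540/590 nm); concentration-response curves normalized to no-enzyme control.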
gsp ag – agonists of gsp mutant (McCune-Albright syndrome) | gsp mutant cells, cAMP HTRF, 30 min | Potency, µM (highest dose often 76.9 µM), inactives show at the top dose activation (cAMP increase), most hits filed as activators | actives 0.13% (n = 340,000) | AID 624287; active = well fitted activation curve with a large enough effect; inconclusive = small, poorly fitted or top-dose-only effect, or another doubt; inactive = no such curve, though single readings can be large or run the other way; cell line not stated here;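 also: phosphodiesterase inhibitor Ro 20-1724 added with compounds to block cAMP breakdown; potency is read from the fitted curve at half-maximal effect; nearly all actives have a fitted effect of over 60% in size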
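Cells stably selected in G418 were plated at 2000/well, grown 16-24 hr, then given compounds in DMSO with the PDE inhibitor […] (300 uM solution added) for 30 min at 37C; cAMP was read by HTRF.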
Active calls of the source: *; [ ] = another dose, or the depositor's remark. This is a sample that favours compounds with a hit; in the whole collection about 1.5% have one here. Unless noted, calls follow the shape of the dose curve; as a rule, active = well fitted curve in the direction sought with a large enough effect; inconclusive = small, poorly fitted or top-dose-only effect, or another doubt; inactive = no such curve, though single readings can be large; an effect the other way counts as inactive or inconclusive.

Screening Cc1ccc(NC(=O)CCc2c(C)nn(-c3ccc(N4CCCCC4)nn3)c2C)cc1 returned gsp antag 0.6%, IL2 activator 0.3, BRCA1 expr up 3.98µM*, IDH1 R132H inh 0.0% and gsp ag 26.5%.
For O=C(NCC1CC1)Nc1ccc(Cl)cc1 the results were gsp antag 6.8%, IL2 activator 0.8, BRCA1 expr up 10µM*, IDH1 R132H inh -1.4% and gsp ag -22.8%.
For COc1cc(CNC(=O)C2CC2)ccc1OCc1ccccc1 the results were gsp antag -1.0%, IL2 activator 2.2, BRCA1 expr up 12.6µM*, IDH1 R132H inh -4.2% and gsp ag 7.5%[15.4 µM].
C#Cc1cccc(NC(=O)c2ccc(Cl)cc2Cl)c1 was read as gsp antag -7.4%, IL2 activator -4.1, BRCA1 expr up 1.78µM*, IDH1 R132H inh -4.6% and gsp ag -1.5%.
`CNCC(=O)c1c[nH]c2ccccc12` gave BRCA1 expr up -4.1%.
For Cc1cc(C)n(-c2nnc(NC34CC5CC(CC(C5)C3)C4)nn2)n1 the results were gsp antag -1.3%, IL2 activator 0.1, BRCA1 expr up 2.51µM*, IDH1 R132H inh 3.5% and gsp ag -2.4%.
Screening Cc1ccc(C(=O)NNC(=O)c2ccc(S(=O)(=O)N3CCCCC3)cc2)cc1 returned gsp antag -4.7%, IL2 activator -0.8, BRCA1 expr up -22.1%, IDH1 R132H inh -0.7% and gsp ag -1.8%[15.4 µM].
Screening O=C1NC(=S)SC1=Cc1cc(Br)ccc1O returned gsp antag 2.5%, IL2 activator -1.0, BRCA1 expr up -39.8%, IDH1 R132H inh -11.7% and gsp ag -4.0%.
For C1=Nc2ccccc2/C1=C/c1ccccc1 the results were BRCA1 expr up -5.1%.
Screening CC(=O)c1c(C)[nH]c(C(=O)OCC(=O)Nc2ccc(C)cc2[N+](=O)[O-])c1C returned gsp antag inconclusive, IL2 activator -0.8, BRCA1 expr up -50.5%, IDH1 R132H inh -15.7% and gsp ag -17.7%.
For Cc1nc(C)c(-c2ccc(SCC(=O)Nc3cccc(C)c3C)nn2)s1 the results were IDH1 R132H inh -9.9%.
`O=C1CCC(C(=O)Nc2ccc(Cl)cc2)N1` (configuration not stated) gave gsp antag 9.1%, IL2 activator 0.8, BRCA1 expr up -3.5%, IDH1 R132H inh -2.2% and gsp ag -1.6%[15.4 µM].
For CCC(=O)Nc1ccc(N2CCN(C(=O)c3cccs3)CC2)cc1 the results were gsp antag -21.2%, IL2 activator -0.1, BRCA1 expr up -0.3%, IDH1 R132H inh -2.0% and gsp ag 3.1%.
For C=CC1CN2CCC1CC2[C@@H](O)c1ccnc2ccc(OC)cc12 (some centres not stated) the results were BRCA1 expr up -9.2%.
`COc1cc(C2C(C(=O)c3ccc(C)o3)=C(O)C(=O)N2CCN2CCOCC2)ccc1OCCC(C)C` (configuration not stated) gave gsp antag 4.6%, IL2 activator 1.4, BRCA1 expr up -5.6%, IDH1 R132H inh 0.6% and gsp ag 38.3%[15.4 µM].
For CC(=O)N1CCN(S(=O)(=O)c2cccc(C(=O)Nc3ccc4c(c3)OCO4)c2)CC1 the results were gsp antag 11.2µM*, IL2 activator 2.4, BRCA1 expr up 7.1%, IDH1 R132H inh 3.2% and gsp ag 1.6%[15.4 µM].
Screening CC(C)(C)C(=O)/C=c1\s/c(=C\c2ccc(-c3ccc([N+](=O)[O-])cc3)o2)c(=O)n1CC(=O)NC(N)=O returned gsp antag -8.5%, IL2 activator 164.1*, BRCA1 expr up -24.9%, IDH1 R132H inh 1.6% and gsp ag 6.0%[15.4 µM].
`Cc1cccc(CS(=O)(=O)c2ncc(Cl)c(C(=O)Nc3nnc(C(C)C)s3)n2)c1` gave gsp antag 20µM*, IL2 activator -4.8, BRCA1 expr up -32.7%, IDH1 R132H inh 4.7% and gsp ag -0.5%[15.4 µM].
Screening Cc1ccc(NC(=O)NCc2ccccn2)cc1Cl returned gsp antag 3.1%, IL2 activator 0.3, BRCA1 expr up 34.4%, IDH1 R132H inh 0.0% and gsp ag 25.1%.
N#Cc1c(NC(=O)CSc2nnc(-c3ccccc3)o2)sc2c1CCCC2 was read as gsp antag 22.4µM*, IL2 activator -2.0, BRCA1 expr up 3.0%, IDH1 R132H inh -4.3% and gsp ag 1.2%.
